Our source for the outcome and AC50 values is PubChem BioAssay (EPA / NIEHS).

Results filed as inconclusive are left out. Calls of active or inactive are those of the source. The calls were made as follows: active = hit-call score of the fitted dose curve at least 0.9, where 1 is the maximum; inconclusive = response in the unintended direction; inactive = score below 0.9.

Read-out in this assay: ABC Transporter (ABCB11), ABCB11 (gene 8647)
Briefly: CLD_ABCB11_48hr: CellzDirect (CLD) Gene Expression Assay for ABC Transporter (ABCB11) at 48 hours (AID 2283697). On the procedure:
CLD_48hr is a cell-based, multiplexed-readout assay that uses hepatocyte, a human liver primary cell, with measurements taken at 48 hours after chemical dosing in a 96-well plate.CLD_ABCB11_48hr is one of 16 assay component(s) measured or calculated from the CLD_48hr assay. It is designed to make measurements of mRNA induction, a form of inducible reporter, as detected with chemiluminescence signals by Quantitative Nuclease Protection Assay (qNPA) technology.Data from the assay component CLD_ABCB11_48hr was analyzed at the endpoint, CLD_ABCB11_48hr, in the positive analysis fitting direction relative to DMSO as the negative control and baseline of activity. Using a type of inducible reporter, gain-of-signal activity can be used to understand changes in the reporter gene as they relate to the gene ABCB11. Furthermore, this assay endpoint can be referred to as a primary readout. To generalize the intended target to other relatable targets, this assay endpoint is annotated to the transporter intended target family, where subfamily is ABC transporter.
Human hepatocyte cultures were treated daily for two consecutive days with fresh dosing solutions containing appropriate concentrations of the 320 ToxCast chemicals (chemical identities were blinded to CellzDirect and other ToxCast collaborators), vehicle control (0.2% DMSO), and positive control inducers as summarized in Table 1. Due to the large number of treatment groups and chemicals examined, the ToxCast chemicals were divided into two groups (spanning two independent cultures of hepatocytes from separate donor preparations (Hu778: ToxCast plates 1 and 2; Hu776: ToxCast plates 3 and 4). Each preparation of human hepatocyte cultures was treated with respective vehicle control, medium only control, set of six positive controls/reference chemicals for the five hepatic receptor pathways, and a subset of eight of the ToxCast chemicals (indoxacarb, pyrithiobac-sodium, norflurazon, cyhalofop-butyl, methomyl, thiram, acetochlor, and propiconazole). These replicate data, coupled with internal replicates designed within the blinded ToxCast chemical library, provided additional data to evaluate interindividual differences between hepatocyte preparations and their potential impact on chemical profiles.Cell morphology and integrity were evaluated using phase-contrast microscopy as an indicator of hepatocyte cell health (Tyson & Green, 1987). Cultures for each treatment group (i.e., media, vehicle [0.2% DMSO], positive control inducers [multiple concentrations], and the ToxCast chemicals [multiple concentrations]) were observed and cell morphology was assessed relative to vehicle control cultures at each harvest time point (0, 6, 24, or 48 h). […] Images were evaluated at the conclusion of the study to assess changes in cell integrity and account for the effects of chemical exposure on uncharacteristic changes in concentration-dependent gene expression profiles. The results from these determinations of apparent cytotoxicity were annotated (yes/no) alongside the corresponding qNPA data for reference.At the conclusion of each treatment period, hepatocyte cultures (96-well) were washed with 1 volume of HBSS, lysed by addition of 25 ul ArrayPlate lysis buffer (HTG, Tucson, AZ), and 70 ul/well of Denaturation Oil, denatured by incubation at 95C for 10 min, and frozen at approximately -70C until analysis by nuclease protection assay (qNPA) (Roberts et al., 2007). For qNPA analysis, cell lysates were thawed at 50C for approximately 30 min, qNPA probes were added, and samples were incubated at 95C for 10 min to begin the detection process by denaturing the target RNA, dissociating the duplexes and secondary structure hybridization. At the conclusion of the hybridization period, S1 nuclease reagent was added to each sample to digest all nonprotected nucleotides at 50C for 60-90 min. […]
In the case of `COC(=O)c1ccccc1S(=O)(=O)NC(=O)N(C)c1nc(C)nc(OC)n1`, the outcome was inactive.
Turning to `CCOc1nc(NC)nc(NC(=O)NS(=O)(=O)c2ccccc2C(=O)OC)n1`, the result was inactive.
Regarding `O=C1c2ccccc2C(=O)N1SC(Cl)(Cl)Cl`, the compound was classed as inactive.
`CCS(=O)(=O)c1cccnc1S(=O)(=O)NC(=O)Nc1nc(OC)cc(OC)n1`: the call was inactive.
As to `Cc1cc(C)nc(NC(=O)NS(=O)(=O)c2ccccc2C(=O)OC2COC2)n1`, the call was inactive.
In the case of `Oc1cc(Cl)ccc1Oc1ccc(Cl)cc1Cl`, the call was inactive.
As for `O=C(NC(=O)c1c(F)cccc1F)Nc1ccc(OC(F)(F)C(F)OC(F)(F)F)c(Cl)c1` (centres undefined), the compound was called inactive.
On to `CCOCN(C(=O)CCl)c1c(C)cccc1CC`, for which the result was inactive.
With `O=C(Nc1ccccc1)Nc1cnns1`, the call was inactive.
As to `Clc1ccccc1-c1nnc(-c2ccccc2Cl)nn1`, the call was inactive.
For `COP(=O)(OC)OC=C(Cl)Cl`, the result was inactive.
In general, AC50 refers to the concentration giving half of the maximal activity seen. Turning to `CC[C@H](C)[C@H]1O[C@]2(C=C[C@@H]1C)C[C@@H]1C[C@@H](C/C=C(\C)[C@@H](O[C@H]3C[C@H](OC)[C@@H](O[C@H]4C[C@H](OC)[C@@H](O)[C@H](C)O4)[C@H](C)O3)[C@@H](C)/C=C/C=C3\CO[C@@H]4[C@H](O)C(C)=C[C@@H](C(=O)O1)[C@]34O)O2` (tested in a mixture with another compound), the half-maximal activity concentration (AC50) is 206 nM (active).
On to `Oc1ccc(Cl)cc1Cc1ccccc1`, for which the call was inactive.
Turning to `CCc1ccc(C(=O)NN(C(=O)c2cc(C)cc(C)c2)C(C)(C)C)cc1`, the outcome was inactive.
Still for that read-out and setting: to `N#Cc1c(Cl)c(Cl)c(Cl)c(C#N)c1Cl` belongs “inactive”; to `CNC(=O)/C=C(\C)OP(=O)(OC)OC`, “inactive”; to `CCCN(CCC)c1c([N+](=O)[O-])cc(C(F)(F)F)cc1[N+](=O)[O-]`, “inactive”.
On the same count and under the same terms, to `COP(=S)(OC)Oc1ccc([N+](=O)[O-])cc1` belongs “inactive”; to `COc1cc(OC)nc(NC(=O)NS(=O)(=O)c2cc(NC=O)ccc2C(=O)N(C)C)n1`, “inactive”.
